Test results taken from PubChem BioAssay AID1159580 (chemical genetic matrix, 2015).
Screen size: about 5,500 compounds; about 2,000 (36%) were called active. Another 18% or so got no clear call; they are omitted. The list shows a part of the results. Unmarked numbers belong to inactive results. Cut-off read from the data, not from the text of the source: active = normalized growth mostly below about 0.91 (no sharp cut-off); inconclusive = no clear call, values can overlap the other calls; inactive = mostly above about 0.92.

Assay: chemical genetic growth profiling, strain panel (AID 1159580);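 note: tested at 20 µM; growth read once vehicle control cultures reached saturation at 30 °C; 1 = growth at the plate median or of vehicle wells; lower values mean less growth of the strain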
Settings: S. cerevisiae deletion strains, growth OD

`CC(C)N(C(=O)CCl)c1ccccc1` showed a normalized growth (locus YAL013W, strain DEP1, stronger effect = lower value) of 1.03, a normalized growth (locus YAL021C, strain ccr4, stronger effect = lower value) of 1.03 and a normalized growth (locus YAL026C, strain drs2, stronger effect = lower value) of 1.04. The normalized growth (locus YAL030W, strain snc1, stronger effect = lower value) was 1.02, the normalized growth (locus YBL061C, strain skt5, stronger effect = lower value) was 1.01 and the normalized growth (locus YBR009C, strain hhf1, stronger effect = lower value) was 0.949. For the same compound, the normalized growth (locus YBR021W, strain FUR4, stronger effect = lower value) was 1.07, the normalized growth (locus YBR023C, strain chs3, stronger effect = lower value) was 1.02 and the normalized growth (locus YBR171W, strain sec66, stronger effect = lower value) was 1.01. It also gave a normalized growth (locus YBR229C, strain ROT2, stronger effect = lower value) of 1.02, a normalized growth (locus YBR231C, strain swc5, stronger effect = lower value) of 0.991 and a normalized growth (locus YBR279W, strain paf1, stronger effect = lower value) of 0.993. The normalized growth (locus YCL011C, strain gbp2, stronger effect = lower value) was 1.01, the normalized growth (locus YCL016C, strain dcc1, stronger effect = lower value) was 1.01 and the normalized growth (locus YCL029C, strain bik1, stronger effect = lower value) was 1.02. It also gave a normalized growth (locus YCL061C, strain MRC1, stronger effect = lower value) of 1.02, a normalized growth (locus YCL069W, strain vba3, stronger effect = lower value) of 1.01 and a normalized growth (locus YCR088W, strain abp1, stronger effect = lower value) of 1.03. The normalized growth (locus YDL005C, strain med2, stronger effect = lower value) was 1.04, the normalized growth (locus YDL035C, strain GPR1, stronger effect = lower value) was 1.04 and the normalized growth (locus YDL040C, strain nat1, stronger effect = lower value) was 1. For the same compound, the normalized growth (locus YDL074C, strain BRE1, stronger effect = lower value) was 1.05, the normalized growth (locus YDL101C, strain DUN1, stronger effect = lower value) was 1.02 and the normalized growth (locus YDL134C, strain PPH21, stronger effect = lower value) was 1.02. For the same compound, the normalized growth (locus YDL185W, strain tfp1, stronger effect = lower value) was 1.02, the normalized growth (locus YDL192W, strain arf1, stronger effect = lower value) was 1.01 and the normalized growth (locus YDR001C, strain nth1, stronger effect = lower value) was 1.01. For the same compound, the normalized growth (locus YDR069C, strain doa4, stronger effect = lower value) was 0.979, the normalized growth (locus YDR101C, strain arx1, stronger effect = lower value) was 1.02 and the normalized growth (locus YDR137W, strain rgp1, stronger effect = lower value) was 1.08. It also gave a normalized growth (locus YDR150W, strain NUM1, stronger effect = lower value) of 1.03, a normalized growth (locus YDR159W, strain sac3, stronger effect = lower value) of 1.01 and a normalized growth (locus YDR162C, strain NBP2, stronger effect = lower value) of 1.03. For the same compound, the normalized growth (locus YDR195W, strain ref2) was 0.917, the normalized growth (locus YDR297W, strain sur2, stronger effect = lower value) was 1.03 and the normalized growth (locus YDR318W, strain mcm21, stronger effect = lower value) was 1.02. For the same compound, the normalized growth (locus YDR334W, strain swr1, stronger effect = lower value) was 1.01, the normalized growth (locus YDR335W, strain msn5, stronger effect = lower value) was 1.01 and the normalized growth (locus YDR388W, stronger effect = lower value) was 1.02. For the same compound, the normalized growth (locus YDR392W, strain spt3, stronger effect = lower value) was 0.649 (active), the normalized growth (locus YDR502C, strain sam2, stronger effect = lower value) was 1.02 and the normalized growth (locus YEL003W, strain gim4, stronger effect = lower value) was 1. For the same compound, the normalized growth (locus YEL037C, strain rad23, stronger effect = lower value) was 1.01, the normalized growth (locus YEL061C, strain CIN8 (second series), stronger effect = lower value) was 1.01 and the normalized growth (locus YEL061C, strain CIN8, stronger effect = lower value) was 1.02. The normalized growth (locus YER015W, strain faa2, stronger effect = lower value) was 0.997, the normalized growth (locus YER016W, strain bim1, stronger effect = lower value) was 1.01 and the normalized growth (locus YER110C, stronger effect = lower value) was 1.03. For the same compound, the normalized growth (locus YER111C, strain swi4, stronger effect = lower value) was 1.02, the normalized growth (locus YER155C, strain BEM2 (second series), stronger effect = lower value) was 1.01 and the normalized growth (locus YER155C, strain BEM2, stronger effect = lower value) was 1.03. For the same compound, the normalized growth (locus YER167W, strain BCK2, stronger effect = lower value) was 1.03, the normalized growth (locus YFR010W, strain ubp6, stronger effect = lower value) was 0.985 and the normalized growth (locus YGL078C, strain dbp3, stronger effect = lower value) was 1.03. The normalized growth (locus YGL086W, strain mad1, stronger effect = lower value) was 1.02, the normalized growth (locus YGL167C, strain pmr1, stronger effect = lower value) was 1.01 and the normalized growth (locus YGL173C, strain kem1, stronger effect = lower value) was 1.03. For the same compound, the normalized growth (locus YGL227W, strain vid30, stronger effect = lower value) was 1.01, the normalized growth (locus YGL240W, strain doc1, stronger effect = lower value) was 0.977 and the normalized growth (locus YGL248W, strain PDE1, stronger effect = lower value) was 1.04. The normalized growth (locus YGL253W, strain hxk2, stronger effect = lower value) was 0.941, the normalized growth (locus YGR078C, strain PAC10, stronger effect = lower value) was 1.02 and the normalized growth (locus YGR135W, strain pre9, stronger effect = lower value) was 1.01. The normalized growth (locus YGR229C, strain SMI1, stronger effect = lower value) was 1.05, the normalized growth (locus YGR252W, strain gcn5, stronger effect = lower value) was 0.958 and the normalized growth (locus YHR013C, strain ard1, stronger effect = lower value) was 0.881. It also gave a normalized growth (locus YHR027C, strain rpn1, stronger effect = lower value) of 1.01, a normalized growth (locus YHR030C, strain SLT2, stronger effect = lower value) of 1 and a normalized growth (locus YHR079C, strain IRE1 (second series), stronger effect = lower value) of 1.02. For the same compound, the normalized growth (locus YHR094C, strain hxt1, stronger effect = lower value) was 1.01, the normalized growth (locus YHR129C, strain ARP1, stronger effect = lower value) was 1.04 and the normalized growth (locus YHR142W, strain chs7, stronger effect = lower value) was 1.01. For the same compound, the normalized growth (locus YHR200W, strain rpn10, stronger effect = lower value) was 1.02, the normalized growth (locus YIL066C, strain RNR3, stronger effect = lower value) was 1.01 and the normalized growth (locus YIL073C, strain SPO22, stronger effect = lower value) was 0.961. For the same compound, the normalized growth (locus YIL125W, strain kgd1, stronger effect = lower value) was 1.03, the normalized growth (locus YIR030C, strain dcg1, stronger effect = lower value) was 1.02 and the normalized growth (locus YJL092W, strain hpr5, stronger effect = lower value) was 1.03. For the same compound, the normalized growth (locus YJL095W, strain BCK1 (second series), stronger effect = lower value) was 1.01, the normalized growth (locus YJL095W, strain BCK1, stronger effect = lower value) was 1.02 and the normalized growth (locus YJL115W, strain asf1, stronger effect = lower value) was 1.03. The normalized growth (locus YJL129C, strain trk1, stronger effect = lower value) was 1.23 [resistant] (active), the normalized growth (locus YJL134W, strain LCB3, stronger effect = lower value) was 1.03 and the normalized growth (locus YJL154C, strain vps35, stronger effect = lower value) was 1.02. It also gave a normalized growth (locus YJL164C, strain tpk1, stronger effect = lower value) of 0.999, a normalized growth (locus YJL166W, strain qcr8, stronger effect = lower value) of 0.955 and a normalized growth (locus YJL168C, strain set2, stronger effect = lower value) of 1. It also gave a normalized growth (locus YJL187C, strain SWE1 (second series), stronger effect = lower value) of 1.02 and a normalized growth (locus YJL187C, strain SWE1, stronger effect = lower value) of 1.02.
